In PubChem BioAssay (NCATS):
Inconclusive results are not listed. Calls of active or inactive are those of the source. Unless noted, calls follow the shape of the dose curve; as a rule, active = well fitted curve in the direction sought with a large enough effect; inconclusive = small, poorly fitted or top-dose-only effect, or another doubt; inactive = no such curve, though single readings can be large; an effect the other way counts as inactive or inconclusive.

Legend:
[1] = molecular target: Glucocorticoid receptor (Homo sapiens) (UniProt P04150); assay: GR-GFP Redistribution (AID 450;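 active = compounds whose dose series gives a full or clear partial fitted curve of increased nuclear translocation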; also: potency is read from the fitted curve at half-maximal effect)
Chain of Glucocorticoid receptor (Homo sapiens) (P04150 whole entry, looked up, the tested form may be a part): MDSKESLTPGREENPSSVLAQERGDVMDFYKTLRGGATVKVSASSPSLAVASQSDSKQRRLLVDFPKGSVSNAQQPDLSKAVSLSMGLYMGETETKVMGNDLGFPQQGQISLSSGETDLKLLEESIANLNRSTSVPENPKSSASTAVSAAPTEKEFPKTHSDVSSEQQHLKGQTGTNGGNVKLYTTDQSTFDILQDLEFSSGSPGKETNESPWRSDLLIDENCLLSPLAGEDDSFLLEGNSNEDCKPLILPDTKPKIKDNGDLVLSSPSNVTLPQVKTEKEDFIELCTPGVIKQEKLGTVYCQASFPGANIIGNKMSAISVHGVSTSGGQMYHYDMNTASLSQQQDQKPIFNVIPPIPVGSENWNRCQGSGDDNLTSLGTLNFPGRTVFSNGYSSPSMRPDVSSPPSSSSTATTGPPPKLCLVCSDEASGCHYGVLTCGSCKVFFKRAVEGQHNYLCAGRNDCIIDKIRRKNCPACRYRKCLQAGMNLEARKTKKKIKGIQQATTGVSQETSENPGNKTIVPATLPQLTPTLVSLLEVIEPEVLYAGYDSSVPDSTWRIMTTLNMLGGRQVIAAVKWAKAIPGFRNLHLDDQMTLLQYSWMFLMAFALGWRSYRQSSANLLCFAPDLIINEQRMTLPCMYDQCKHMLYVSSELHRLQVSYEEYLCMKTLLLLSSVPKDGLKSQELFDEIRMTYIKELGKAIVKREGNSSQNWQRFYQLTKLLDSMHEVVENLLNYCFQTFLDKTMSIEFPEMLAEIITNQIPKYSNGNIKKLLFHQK

[2] = molecular target: Glucocorticoid receptor (Homo sapiens) (UniProt P04150); assay: GR-EFC Redistribution (AID 451; calls by dose curve; also: potency is read from the fitted curve at half-maximal effect); details: CHO-K1 GR-EFC translocation, beta-gal luminescence, 2 h
How it was run: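 CHO-K1 cells expressing nuclear EA and GR-ED fragments of b-gal; compounds titrated up to 46 uM final, 2 h at 37 C. GR nuclear translocation read as complemented b-gal luminescence after 1 h RT detection.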

[3] = molecular target: Mitogen-activated protein kinase 10 (Mus musculus) (UniProt Q61831); assay: JNK3 AlphaScreen Assay (AID 530; active = well fitted curve in either direction with a large enough effect, not every such curve was filed as active;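 also: kinase came from lysate of stimulated human HepG2 cells; signal reports phosphorylation of biotinylated GST-cJun 1-79 at Ser73 with 10 µM ATP; % is scaled to controls: 0 for no effect and ±100 for the full control effect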)
How it was run: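 Pre-activated (IL-1β/TNFα) JNK3 in HepG2 lysates phosphorylates biotin-GST-cJun(1-79), 10 uM ATP; anti-phospho-cJun(Ser73) AlphaScreen read at room temperature, pH 7.6 Tris buffer. Compounds pre-incubated 15 min as titrations.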

[4] = molecular target: Cytochrome P450 3A4 (Homo sapiens) (UniProt P08684); assay: qHTS Assay for Activators of Cytochrome P450 3A4 (AID 885); also: nearly all actives have a fitted effect of over 65% in size
Chain of Cytochrome P450 3A4 (Homo sapiens) (P08684 whole entry, looked up): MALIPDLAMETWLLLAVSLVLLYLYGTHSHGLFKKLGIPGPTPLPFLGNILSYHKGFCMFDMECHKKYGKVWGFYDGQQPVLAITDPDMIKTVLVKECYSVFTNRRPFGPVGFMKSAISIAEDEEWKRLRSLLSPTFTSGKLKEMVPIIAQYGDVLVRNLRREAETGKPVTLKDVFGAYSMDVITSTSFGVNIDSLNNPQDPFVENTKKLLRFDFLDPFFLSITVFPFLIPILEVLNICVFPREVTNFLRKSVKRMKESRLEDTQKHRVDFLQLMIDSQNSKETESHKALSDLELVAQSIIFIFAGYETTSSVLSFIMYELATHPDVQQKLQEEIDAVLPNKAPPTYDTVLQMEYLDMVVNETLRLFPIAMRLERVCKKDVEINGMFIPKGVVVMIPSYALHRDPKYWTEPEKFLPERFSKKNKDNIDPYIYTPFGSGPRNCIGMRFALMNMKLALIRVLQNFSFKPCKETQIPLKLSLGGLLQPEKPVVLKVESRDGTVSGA
How it was run: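 20nM CYP3A4 + 25uM Luciferin-PPXE (=KM), 200mM KPO4; cpd 10 min RT; NADPH regen, 60 min RT; stop w/ detection buffer, 20 min; luminescence. Normalized to 57 uM ketoconazole.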

[5] = molecular target: ATP-dependent 6-phosphofructokinase (Trypanosoma brucei brucei) (UniProt O15648); assay: qHTS Assay to Find Inhibitors of T. brucei phosphofructokinase: hit validation (AID 492961);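 also: luminescence reports ADP formed as PFK phosphorylates fructose-6-phosphate with ATP; % is scaled to controls: 0 for no effect and ±100 for the full control effect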
Chain of ATP-dependent 6-phosphofructokinase (Trypanosoma brucei brucei) (O15648 whole entry, looked up): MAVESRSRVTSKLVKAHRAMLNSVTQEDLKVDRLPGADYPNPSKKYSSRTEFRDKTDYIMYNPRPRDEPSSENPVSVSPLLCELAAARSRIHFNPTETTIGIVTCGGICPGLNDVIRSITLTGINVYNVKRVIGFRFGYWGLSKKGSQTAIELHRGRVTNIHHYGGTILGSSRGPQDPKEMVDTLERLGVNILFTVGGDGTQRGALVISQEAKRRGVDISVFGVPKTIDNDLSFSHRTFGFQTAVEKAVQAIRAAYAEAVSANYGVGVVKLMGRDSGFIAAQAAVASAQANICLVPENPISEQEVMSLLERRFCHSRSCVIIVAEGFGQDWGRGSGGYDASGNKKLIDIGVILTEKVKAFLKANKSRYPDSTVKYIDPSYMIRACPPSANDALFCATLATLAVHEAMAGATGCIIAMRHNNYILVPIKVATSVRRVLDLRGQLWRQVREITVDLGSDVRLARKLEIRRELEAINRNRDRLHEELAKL
How it was run: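 Compounds titrated; %activity normalized to 0x and 1x enzyme controls, curve-fitted. Readout: ADP-Glo luminescence after 45 min room-temperature reaction of 1.25 nM PFK, 0.1 mM ATP, 0.5 mM F6P, pH 8.0.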

[6] = molecular target: Ubiquitin carboxyl-terminal hydrolase 1 (Homo sapiens) (UniProt O94782); assay: Inhibitors of USP1/UAF1: Pilot qHTS (AID 504865);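 also: rhodamine fluorescence freed from ubiquitin-rhodamine substrate followed over time; top concentration of the series differs between compounds; % is scaled to controls: 0 for no effect and ±100 for the full control effect; nearly all actives have a fitted effect of over 35% in size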
Chain of Ubiquitin carboxyl-terminal hydrolase 1 (Homo sapiens) (O94782 whole entry, looked up): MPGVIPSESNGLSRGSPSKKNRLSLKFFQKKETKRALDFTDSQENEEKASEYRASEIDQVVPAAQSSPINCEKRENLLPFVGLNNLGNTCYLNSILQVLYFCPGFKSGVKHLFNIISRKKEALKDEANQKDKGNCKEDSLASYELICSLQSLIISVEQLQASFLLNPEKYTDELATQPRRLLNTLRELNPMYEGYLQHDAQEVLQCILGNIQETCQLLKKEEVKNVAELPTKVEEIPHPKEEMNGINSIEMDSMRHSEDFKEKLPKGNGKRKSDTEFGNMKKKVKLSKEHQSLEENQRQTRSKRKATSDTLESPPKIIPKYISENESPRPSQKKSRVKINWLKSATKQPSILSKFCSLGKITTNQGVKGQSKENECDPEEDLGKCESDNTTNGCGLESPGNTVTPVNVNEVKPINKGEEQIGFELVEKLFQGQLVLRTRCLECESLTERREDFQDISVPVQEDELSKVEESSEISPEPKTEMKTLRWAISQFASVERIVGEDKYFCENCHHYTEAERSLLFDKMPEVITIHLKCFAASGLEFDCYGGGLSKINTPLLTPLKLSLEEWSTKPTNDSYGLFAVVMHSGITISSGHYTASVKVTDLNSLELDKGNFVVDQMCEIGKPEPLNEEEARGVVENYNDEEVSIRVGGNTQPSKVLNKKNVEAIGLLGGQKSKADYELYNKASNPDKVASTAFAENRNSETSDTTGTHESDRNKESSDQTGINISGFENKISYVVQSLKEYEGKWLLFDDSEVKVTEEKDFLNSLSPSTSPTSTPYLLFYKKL
How it was run: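 USP1/UAF1 complex (1nM) preincubated with compound 15 min at room temperature, then Ub-Rho substrate (150nM final) added. Fluorescence read kinetically at 480/540 nm, 6 reads every 60 seconds. Buffer: 50mM HEPES pH 7.8, 0.5mM EDTA, 0.1 mg/ml BSA, 1mM TCEP, 0.01% Tween-20.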

[7] = molecular target: Luciferin 4-monooxygenase (Photinus pyralis) (UniProt P08659); assay: Biochemical firefly luciferase enzyme assay for NPC (AID 624030);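 also: purified P. pyralis luciferase at 10 nM with luciferin and ATP substrate; 0% = DMSO and -100% = full luciferase inhibition by PTC124 control; nearly all actives have a fitted effect of over 70% in size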
Chain of Luciferin 4-monooxygenase (Photinus pyralis) (P08659 whole entry, looked up): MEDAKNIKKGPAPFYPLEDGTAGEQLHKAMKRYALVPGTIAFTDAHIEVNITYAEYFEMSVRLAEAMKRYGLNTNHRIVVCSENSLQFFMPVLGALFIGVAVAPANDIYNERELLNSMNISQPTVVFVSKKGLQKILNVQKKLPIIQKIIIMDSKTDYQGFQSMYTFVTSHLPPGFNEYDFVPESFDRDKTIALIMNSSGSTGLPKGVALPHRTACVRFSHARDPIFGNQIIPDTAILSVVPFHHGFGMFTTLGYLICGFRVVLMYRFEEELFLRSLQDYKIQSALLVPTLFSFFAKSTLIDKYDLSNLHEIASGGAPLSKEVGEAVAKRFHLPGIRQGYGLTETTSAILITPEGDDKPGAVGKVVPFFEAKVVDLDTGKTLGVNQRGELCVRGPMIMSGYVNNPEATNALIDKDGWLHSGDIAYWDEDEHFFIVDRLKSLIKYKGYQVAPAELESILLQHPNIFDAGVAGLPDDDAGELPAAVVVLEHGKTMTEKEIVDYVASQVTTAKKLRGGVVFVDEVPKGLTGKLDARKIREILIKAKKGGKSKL
How it was run: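 Purified P. pyralis luciferase at 10 nM in 50 mM Tris Acetate (final), luminescence read within 5 minutes of enzyme addition to compounds. Activity normalised to PTC124 versus DMSO; concentration-response curves classed by r2, magnitude and activity.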

[8] = S16 Schwann cell viability assay (CellTiter-Glo assay) (AID 624031);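 also: cellular ATP luminescence as a viability measure; plate controls were DMSO-treated cells for no effect and cell-free wells for full effect; nearly all actives have a fitted effect of over 70% in size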
How it was run: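 Native S16 Schwann cells (rat), serum-containing medium, overnight attachment then 24 h drug exposure at 37 °C/5% CO2. CellTiter-Glo ATP signal; normalized to cell-free and vehicle wells.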

[9] = S16 Schwann cell PMP22 intronic element beta-lactamase assay (AID 624044; calls by dose curve;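 also: 0% = DMSO and -100% = potassium clavulanate positive control; nearly all actives have a fitted effect of over 15% in size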); details: S16 rat Schwann cells, PMP22 element beta-lactamase FRET, 24 h; ratio activity, negative = inhibition: at 38.3 µM (top of the series)
How it was run: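 Rat S16 Schwann cells with beta-Lac driven by a PMP22 intronic element, compound-treated 24 h at 37 °C. LiveBLAzer FRET B/G read: 460 nm normalized to potassium clavulanate vs DMSO; 535 nm FRET as viability; concentration-effect curves classified.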

[10] = qHTS profiling for inhibitors of Plasmodium falciparum proliferation (AID 504749);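 also: 0% = DMSO vehicle and full inhibition = artemisinin control; nearly all actives have a fitted effect of over 60% in size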; details: P. falciparum in erythrocytes, SYBR Green DNA, 72 h, at 12.8 µM (top of the series)
How it was run: (§1)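 P. falciparum-infected erythrocytes (0.3% parasitemia, 2.5% hematocrit) incubated with compound 72 h at 37 C, 5% CO2. Parasite DNA detected by SYBR Green after lysis, overnight at room temperature; normalised to 0.29 uM artemisinin and DMSO.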

[11] = system: 3D7; assay: as above; details: P. falciparum in erythrocytes, SYBR Green DNA, 72 h; series mostly up to 28.7 µM
How it was run: as §1

[12] = system: 7G8; assay: as above; details: P. falciparum in erythrocytes, SYBR Green DNA, 72 h; series mostly up to 28.7 µM
How it was run: as §1

[13] = system: AA1029; assay: as above; details: P. falciparum in erythrocytes, SYBR Green DNA, 72 h; series mostly up to 28.7 µM
How it was run: as §1

[14] = system: AS120; assay: as above; details: P. falciparum in erythrocytes, SYBR Green DNA, 72 h; series mostly up to 28.7 µM
How it was run: as §1

[15] = system: ATS189; assay: as above; details: P. falciparum in erythrocytes, SYBR Green DNA, 72 h; series mostly up to 28.7 µM
How it was run: as §1

[16] = system: ATS95; assay: as above; details: P. falciparum in erythrocytes, SYBR Green DNA, 72 h; series mostly up to 28.7 µM
How it was run: as §1

[17] = system: C2A; assay: as above; details: P. falciparum in erythrocytes, SYBR Green DNA, 72 h; series mostly up to 28.7 µM
How it was run: as §1

[18] = system: CP185; assay: as above; details: P. falciparum in erythrocytes, SYBR Green DNA, 72 h; series mostly up to 28.7 µM
How it was run: as §1

[19] = system: CP191; assay: as above; details: P. falciparum in erythrocytes, SYBR Green DNA, 72 h; series mostly up to 28.7 µM
How it was run: as §1

[20] = system: CP192; assay: as above; details: P. falciparum in erythrocytes, SYBR Green DNA, 72 h; series mostly up to 28.7 µM
How it was run: as §1

[21] = system: CP194; assay: as above; details: P. falciparum in erythrocytes, SYBR Green DNA, 72 h; series mostly up to 28.7 µM
How it was run: as §1

[22] = system: CP201; assay: as above; details: P. falciparum in erythrocytes, SYBR Green DNA, 72 h; series mostly up to 28.7 µM
How it was run: as §1

[23] = system: CP203; assay: as above; details: P. falciparum in erythrocytes, SYBR Green DNA, 72 h; series mostly up to 28.7 µM
How it was run: as §1

[24] = system: CP211; assay: as above; details: P. falciparum in erythrocytes, SYBR Green DNA, 72 h; series mostly up to 28.7 µM
How it was run: as §1

[25] = system: CP217; assay: as above; details: P. falciparum in erythrocytes, SYBR Green DNA, 72 h; series mostly up to 28.7 µM
How it was run: as §1

[26] = system: CP237; assay: as above; details: P. falciparum in erythrocytes, SYBR Green DNA, 72 h; series mostly up to 28.7 µM
How it was run: as §1

[27] = system: CP238; assay: as above; details: P. falciparum in erythrocytes, SYBR Green DNA, 72 h; series mostly up to 28.7 µM
How it was run: as §1

[28] = system: CP247; assay: as above; details: P. falciparum in erythrocytes, SYBR Green DNA, 72 h; series mostly up to 28.7 µM
How it was run: as §1

[29] = system: CP250; assay: as above; details: P. falciparum in erythrocytes, SYBR Green DNA, 72 h; series mostly up to 28.7 µM
How it was run: as §1

[30] = system: CP252; assay: as above; details: P. falciparum in erythrocytes, SYBR Green DNA, 72 h; series mostly up to 28.7 µM
How it was run: as §1

[31] = system: CP256; assay: as above; details: P. falciparum in erythrocytes, SYBR Green DNA, 72 h; series mostly up to 28.7 µM
How it was run: as §1

[32] = system: CP260; assay: as above; details: P. falciparum in erythrocytes, SYBR Green DNA, 72 h; series mostly up to 28.7 µM
How it was run: as §1

CCCC[C@H]1C(=O)N(c2ccccc2)N(c2ccc(O)cc2)C1=O
inactive: Potency [1] > 20.6 µM | Potency [2] > 20.6 µM | Potency [3] | Potency [4] | Potency [5] | Potency [6] | Potency [7] | Potency [8] | Potency [9] | activity, negative = inhibition ([10]; parasite line A) -7.31% | activity, negative = inhibition ([10]; parasite line B) 3.99% | Potency [11] | Potency [12] | Potency [13] | Potency [14] | Potency [15] | Potency [16] | Potency [17] | Potency [18] | Potency [19] | Potency [20] | Potency [21] | Potency [22] | Potency [23] | Potency [24] | Potency [25] | Potency [26] | Potency [27] | Potency [28] | Potency [29] | Potency [30] | Potency [31] | Potency [32]
